# HP1b binding inh = HTS for Inhibitors of HP1-beta Chromodomain Interactions with Methylated Histone Tails. Chromobox protein homolog 1 (Homo sapiens), P83916. AlphaScreen HP1-beta / biotin-H3K9me3 peptide binding. Potency, µM (doses to about 114 µM), most hits filed as inhibitors. hit rate 0.56% among 390,000. AID 540317, 2011; note: nearly all actives have a fitted effect of over 70% in size
#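 Compound inhibition of the preformed complex between 50 nM HP1-beta and 50 nM biotinylated H3K9me3 peptide was read by AlphaScreen. Buffer was PBS pH 7.4 with 0.01% Tween-20. Incubations ran 30 min at room temperature, with 10 ug/mL donor/acceptor beads.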
# JMJD2A Tudor inh = qHTS Assay for Inhibitors of JMJD2A-Tudor Domain | Lysine-specific demethylase 4A (Homo sapiens), O75164 | AlphaScreen JMJD2A-Tudor / H3K4me3 peptide binding | Potency, µM (series often up to 114 µM), usual class: inhibitors | hit rate 4.4% among 390,000; note: nearly all actives have a fitted effect of over 50% in size
# G9a inh = qHTS Assay for Inhibitors of Histone Lysine Methyltransferase G9a; Histone-lysine N-methyltransferase EHMT2 (Homo sapiens), Q96KQ7; G9a H3K9 monomethylation, AlphaScreen, 2 h; hit rate 8.8% among 350,000; Potency, µM (series often up to 102 µM), most hits filed as inhibitors; AID 504332, 2011; note: nearly all actives have a fitted effect of over 75% in size
#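 Signal arises when biotinylated H3K9 peptide, once monomethylated, bridges streptavidin donor and antibody-captured acceptor beads. Enzyme at 20 nM was preincubated 15 min with test compounds; peptide 500 nM and SAM 20 uM then reacted for 2 h.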
# GLS inh = qHTS for Inhibitors of Glutaminase (GLS); Glutaminase kidney isoform, mitochondrial (Homo sapiens), O94925; GLS enzymatic activity, qHTS titration; Potency, µM (top dose mostly 45.5 µM), most hits filed as inhibitors; hit rate 0.21% among 410,000; AID 624170, 2012
# Target sequence (O94925 whole entry, looked up, canonical isoform): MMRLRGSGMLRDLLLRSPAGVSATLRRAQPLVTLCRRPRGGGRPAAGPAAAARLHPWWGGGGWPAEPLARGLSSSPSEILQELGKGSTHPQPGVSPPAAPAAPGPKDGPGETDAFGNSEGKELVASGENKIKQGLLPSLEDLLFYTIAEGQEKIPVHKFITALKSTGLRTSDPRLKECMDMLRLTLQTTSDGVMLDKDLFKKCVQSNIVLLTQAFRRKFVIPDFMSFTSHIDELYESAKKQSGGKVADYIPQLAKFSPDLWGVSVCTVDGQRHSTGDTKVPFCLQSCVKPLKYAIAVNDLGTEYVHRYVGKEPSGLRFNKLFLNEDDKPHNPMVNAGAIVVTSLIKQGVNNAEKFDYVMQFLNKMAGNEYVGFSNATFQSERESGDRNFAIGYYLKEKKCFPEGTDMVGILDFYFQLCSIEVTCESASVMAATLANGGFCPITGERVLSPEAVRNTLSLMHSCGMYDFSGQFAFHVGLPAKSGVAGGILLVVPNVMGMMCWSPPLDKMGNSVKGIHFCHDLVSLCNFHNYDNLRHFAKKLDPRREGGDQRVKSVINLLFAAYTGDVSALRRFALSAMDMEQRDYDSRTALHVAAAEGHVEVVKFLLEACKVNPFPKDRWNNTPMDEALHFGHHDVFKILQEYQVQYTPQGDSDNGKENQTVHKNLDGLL
#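 hKGA in 45 mM KH2PO4 pH 8.2, 0.02% Tween-20 with pin-transferred compounds; 1 mM L-glutamine (stock) plus glutamate oxidase/HRP/Amplex Red coupling added. Fluorescence read initially and after 30 min at RT.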
# BAZ2B inh = qHTS Assay for Inhibitors of BAZ2B; Bromodomain adjacent to zinc finger domain protein 2B (Homo sapiens), Q9UIF8; AlphaScreen BAZ2B-H3K14Ac peptide displacement; Potency, µM (top dose mostly 114 µM), usual class: inhibitors; hit rate 4.4% among 360,000; AID 504333, 2011; note: nearly all actives have a fitted effect of over 60% in size
#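 BAZ2B 50 nM plus b-H3(5-23)K14Ac 50 nM, PBS pH 7.4/0.01% Tween-20, 30 min RT; compound added (max 110 uM), 30 min RT; streptavidin donor/Ni-chelate acceptor beads 10 ug/mL final, 20 min dark; AlphaScreen read.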
# Numbers stand for hits; i = inactive; ? = inconclusive; nt = not tested or not shown; ! = a repeat was not active; [ ] = dose if it differs, or a comment. The list is not random: actives were taken first. Their share in the collection is about 10%. Calls come from the whole dose curve; as a rule, active = well fitted curve in the direction sought with a large enough effect; inconclusive = small, poorly fitted or top-dose-only effect, or another doubt; inactive = no such curve, though single readings can be large; an effect the other way counts as inactive or inconclusive.
SMILES,HP1b binding inh,JMJD2A Tudor inh,G9a inh,GLS inh,BAZ2B inh
O=C(Nc1ccc(N2CCN(C(=O)c3ccccc3)CC2)cc1)c1cc([N+](=O)[O-])ccc1N1CCOCC1,i,i,?,i,?
O=C(CSc1n[nH]c(-c2ccco2)n1)N1c2ccccc2Sc2ccccc21,i,i,50µM,i,56µM
O=C1N=C(O)CN1/N=C\c1ccc(-c2ccc([N+](=O)[O-])cc2)o1,nt,nt,i[21.5 µM],nt,nt
COC(=O)c1ccc(COc2ccc(Cl)cc2)o1,i,i,i,i,i
Cc1ccc(NC(=O)c2[nH]cnc2C(=O)NN)cc1,i,?,i,i,?
COc1ccc([C@@H]2CNC(=O)C2)cc1OC1CCCC1,nt,nt,i[21.5 µM],i,nt
COc1ccc(C(=O)C2CCCN(Cc3cccn3-c3ccc(Cl)cn3)C2)c(OC)c1 (centres undefined),i,i,i,i,56µM
O=C(/C(C=Nc1ccc(F)cc1)=C(/O)c1ccco1)C(F)(F)F,i,?,39.8µM,i,?
O=C(CCn1ccc2ccccc21)Nc1ccc(N2CCOCC2)cc1,i,i,50µM,i,i
CCN(CC)c1ccc(Nc2nc(N3CCOCC3)c3ccccc3n2)cc1,i,18µM,2.2µM,i,18µM
COC(=O)CSC1=C(C#N)C(c2ccc3c(c2)OCO3)C2=C(CCCC2=O)N1 (centres undefined),i,i,?,i,i
Cc1ccccc1C(=O)Nc1nnc(S(=O)(=O)N2CCCCCC2)s1,?,39.8µM!,14.1µM,i,22.4µM!
Clc1ccc(-n2cnnn2)cc1,i,i,i,i,i
COc1cc(C(c2sc3nc(C)nn3c2O)N2CCc3ccccc3C2)cc(OC)c1OC (centres undefined),i,i,22µM,i,i
COc1ccc(Nc2c(C3CC3)nc3nc(C)cc(C)n23)cc1,nt,nt,nt,i,nt
COc1ccc(CC(=O)N2CCOCC2)cc1,i,i,?,i,i
COc1ccc(CCC(=O)N/N=C/c2ccc3c(c2)OCO3)cc1,i,i,nt,i,nt
O=C(O)c1cccc(S(=O)(=O)Nc2cc(Cl)ccc2Cl)c1,i,i,i,i,i
O=C(C[C@H]1C[C@H](C(=O)N2CCCCC2)[C@@]2(CCc3ccccc3)c3[nH]c4cc(-c5ccco5)ccc4c3CCN2C1=O)NCCN1CCOCC1,20µM,39.8µM,nt,i,nt
Cn1c(Oc2cccc(Cl)c2)nc2c1c(=O)n(Cc1ccccc1Cl)c(=O)n2C,i,i,i,i,i
CCn1c2ccccc2c2cc(CN3CCN(Cc4cc(OC)ccc4O)CC3)ccc21,?,1µM,10µM,i,20µM
Cc1cc(Cl)ccc1OCCSc1nnc(-c2cccs2)o1,i,i,i,i,i
O=C(Nc1ccccc1[N+](=O)[O-])c1csnn1,i,i,?,i,?
O=C(NCCc1ccc(Cl)cc1)c1ccc2c(c1)N(Cc1cccc(Cl)c1)C(=O)c1ccccc1S2(=O)=O,i,i,i,i,i
O=C(O)c1ccccc1-c1noc(-c2ccccc2F)n1,nt,nt,i[12.7 µM],nt,i
SMILES,HP1b binding inh,JMJD2A Tudor inh,G9a inh,GLS inh,BAZ2B inh
O=C(NC(=S)Nc1ccccc1)c1cccs1,i,i,i,i,i
CC1=NN(c2nc(-c3ccc(C)cc3)cs2)C(=O)C1N=Nc1ccccc1O (centres undefined),i,?,nt,i,?
COc1ccc2[nH]c3c(c2c1)CCN1C(=O)C(CC(=O)NCc2ccc(OC)c(OC)c2)C[C@H](C(=O)N2CCOCC2)[C@@]31CCC1CCCC1 (some centres undefined),i,50.1µM,nt,i,nt
O=C1NC(=S)/C(=C\c2ccc(-c3ccccc3Cl)o2)S1,?,44.7µM,10µM,i,17.8µM
O=c1[nH]c2ccc(S(=O)(=O)Nc3ccc(Cl)cc3)cc2o1,i,i,?,i,i
COc1ccc(CCNC(=O)C(=O)Nc2nccs2)cc1OC,i,79µM,?,i,i
Cc1nn(-c2cccc(C(F)(F)F)c2)c(Cl)c1/C=N/Nc1cccc(C(=O)O)c1,i,?,?,i,?
Cc1ccc(C(=O)/C=C/C(=O)c2ccc(C)cc2)cc1,?,i,1.58µM,2.82µM,i
O=C(c1ccccc1)N1CCN(C(=O)c2ccc([N+](=O)[O-])cc2)CC1,i,i,i,i,i
O=C(NCCc1ccccc1)c1ccc2c(=O)[nH]c3c(C(=O)NCC4CCCO4)sc(=S)n3c2c1 (centres undefined),?,44.7µM,i[0.501 µM],i,35.5µM
Cc1nc(NC(=O)c2cc3ccccc3o2)sc1C,i,i,i,i,56µM
Cc1c(C(=O)O)cccc1-n1c(C)cc(/C=C(/C#N)C(=O)NCc2ccccc2)c1C,i,i,50µM,i,56µM
CCN(CC)c1ccc(/C=C(\C#N)C(N)=S)cc1,?,i[11.4 µM],20µM,i,13µM
COC(=O)CCc1c(C)[nH]c(C(=O)OCc2ccccc2)c1C,i,?,?,i,50µM
NC(=O)C1CCN(c2cc(Cl)nc(N)n2)CC1,i,10µM,i,i,i
CCOc1ccc(C(C)=O)cc1CN1C(=O)C(=O)N(CC)C1=O,i,i,i,i,i
O=S(=O)(NCCSCc1ccc(Cl)cc1Cl)c1ccc2c(c1)OCCO2,i,79µM,i,i,i
O=C(CCCCn1c(=O)c2ccccc2n(CC(=O)Nc2cccc(F)c2)c1=O)NCCc1ccccc1,i,i,i,i,i
NNC(=O)c1nc[nH]c1C(=O)Nc1ccccn1,i,2.82µM,i,i,2.51µM
COc1ccc(CC(=O)Nc2c(C(=O)Nc3ccc(F)cc3)oc3ccccc23)cc1OC,i,i,i,i,i
COC(=O)c1nn(-c2ccc(OC)cc2)c(=O)cc1Sc1ccc(C)cc1,i,i,i,i,i
Cc1ccccc1CSc1ncc(Cl)c(C(=O)Nc2nc3ccc(F)cc3s2)n1,i,i,i,i,i
O=[N+]([O-])/C(C(Cl)=C(Cl)Cl)=C(/NC1CC1)Sc1ccccc1,i,?,40µM,i,i
O=C(NC(=S)N(Cc1ccccc1)c1ccccn1)C1CC1,i,i,14.1µM,i,i
O=C1C(NS(=O)(=O)c2cccs2)=C(N2CCN(c3cccc(Cl)c3)CC2)C(=O)c2ccccc21,?,7.1µM,?,i,8.9µM
CN1CCN(C(=O)/C(=C/c2ccco2)NC(=O)c2ccccc2)CC1,i,i,i,i,i
Cc1ccccc1C(=O)Nc1ccnn1C1CCN(C(=O)c2cnsn2)CC1,i,i,i,i,i
COC(=O)C1CCN(c2c([N+](=O)[O-])cc(C(F)(F)F)cc2[N+](=O)[O-])CC1,?,i[11.4 µM],?,i,35.5µM
CC(C)(C)c1ccc(C(=O)NCCc2csc3nc(-c4ccccc4F)nn23)cc1,i,i,i,i,i
